Compounds with a hit are over-represented: about 2.9% of the library has one in this group of screens.
Pol eta inh: qHTS for Inhibitors of Polymerase Eta; Potency, µM (highest dose often 114 µM), inactives show at the highest dose activity change, negative = inhibition, usual class: inhibitors; DNA polymerase eta (Homo sapiens), Q9Y253; hit rate 1.2% among 390,000; recombinant Pol eta, fluorescent DNA replication assay; note: potency is the fitted concentration of half-maximal effect; % is set by controls: 0 for no effect and ±100 for the full control effect
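Pol eta (10 nM) was preincubated with compounds for 15 min at room temperature, after which fluorescent replication substrate (50 nM final) was added to start the reaction. Fluorescence was read kinetically at 0 and 10 min.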
ALOX12 inh: Primary qHTS assay for inhibitors of human arachidonate 12S-lipoxygenase (ALOX12): Round 2. Polyunsaturated fatty acid lipoxygenase ALOX12 (Homo sapiens), P18054. purified 12hLO, xylenol orange hydroperoxide absorbance. Potency, µM (top dose mostly 108 µM), without a hit: at the top dose activity change, negative = inhibition, most hits filed as inhibitors. hit rate 1.1% among 580,000. AID 1671190, 2021; note: potency is the fitted concentration of half-maximal effect; % is set by controls: 0 for no effect and ±100 for the full control effect
Target sequence (P18054 whole entry, looked up): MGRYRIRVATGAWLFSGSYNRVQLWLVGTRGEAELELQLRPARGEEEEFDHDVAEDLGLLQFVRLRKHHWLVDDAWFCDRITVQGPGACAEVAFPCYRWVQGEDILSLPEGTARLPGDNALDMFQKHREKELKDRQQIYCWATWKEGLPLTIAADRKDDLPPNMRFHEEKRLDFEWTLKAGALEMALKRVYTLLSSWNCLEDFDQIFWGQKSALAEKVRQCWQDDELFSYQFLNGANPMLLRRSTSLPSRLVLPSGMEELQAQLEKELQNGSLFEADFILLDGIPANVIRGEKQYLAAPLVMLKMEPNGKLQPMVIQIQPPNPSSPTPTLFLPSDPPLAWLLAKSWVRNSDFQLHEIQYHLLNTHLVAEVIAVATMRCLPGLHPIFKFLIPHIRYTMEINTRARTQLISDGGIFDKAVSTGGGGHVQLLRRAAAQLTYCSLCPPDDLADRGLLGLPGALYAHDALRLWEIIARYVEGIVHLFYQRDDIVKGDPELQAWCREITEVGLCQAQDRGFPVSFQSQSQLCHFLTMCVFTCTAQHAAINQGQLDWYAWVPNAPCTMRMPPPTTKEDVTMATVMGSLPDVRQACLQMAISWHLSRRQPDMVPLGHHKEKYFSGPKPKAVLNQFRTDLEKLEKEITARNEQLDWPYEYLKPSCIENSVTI
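Purified human 12hLO at 150 nM in 25 mM Hepes, 0.01% Triton X-100, pH 7.0, preincubated 15 min at room temperature with compound. Reaction started with 40 uM arachidonic acid, 30 min at room temperature. Hydroperoxide measured by Fe-xylenol orange, 573/405 nm absorbance ratio.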
POLB inh: qHTS Assay for Inhibitors of DNA Polymerase Beta; hit rate 1.3% among 340,000; P06746; Potency, µM (highest dose often 114 µM), without a hit: top-dose activity change, negative = inhibition, usual class: inhibitors; Pol beta primer extension/strand displacement, fluorescence kinetic; note: potency is the fitted concentration of half-maximal effect; % is set by controls: 0 for no effect and ±100 for the full control effect
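Values derive from four-parameter Hill fits of normalized kinetic data: reads at 0 and 10 min following addition of 50 nM substrate to 10 nM Pol beta preincubated 15 min with compound.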
PI5P4Ka inh: qHTS for Inhibitors of phosphatidylinositol 5-phosphate 4-kinase (PI5P4K); max response, %; hit rate 1.2% among 330,000; Phosphatidylinositol 5-phosphate 4-kinase type-2 alpha (Homo sapiens), P48426; PI5P4Kalpha enzyme, ADP-Glo luminescence, 60 min; hits give low values; active = max response of -50% or lower; inconclusive = between -30% and -50%; inactive = -30% or higher; note: value at the top dose of about 77 µM; % is set by controls: 0 for no effect and ±100 for the full control effect
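Reactions run in 0.038 M HEPES pH 7.4, 0.28 mM EGTA, 0.1% CHAPS and 5% DMSO, with PI5P4Kalpha, substrate, compound and 5 microM ATP final, one hour at room temperature. Readout is ADP-Glo luminescence.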
POLK inh: qHTS for Inhibitors of Polymerase Kappa; DNA polymerase kappa (Homo sapiens), Q9UBT6; Potency, µM (top dose mostly 107 µM), for the others: top-dose activity, negative = inhibition, actives largely listed as inhibitors; hit rate 0.53% among 400,000; purified Pol kappa, fluorescent DNA synthesis assay, 10 min; note: potency is the fitted concentration of half-maximal effect; % is set by controls: 0 for no effect and ±100 for the full control effect
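Kinetic fluorescence readout at 0 and 10 min followed reaction start with substrate at 50 nM final. Beforehand, enzyme (10 nM Pol kappa) stood 15 min with compound at room temperature; buffer-only wells were negative controls.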
Pol iota inh: qHTS for Inhibitors of Polymerase Iota. Pol iota fluorescent replication assay, 10 min. hit rate 1% among 390,000. Potency, µM (series often up to 115 µM), without a hit: at the highest dose activity, negative = inhibition, most hits filed as inhibitors; note: potency is the fitted concentration of half-maximal effect
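Pol iota at 10 nM preincubated 15 min with compounds at room temperature; reaction started with fluorescent substrate, 50 nM final. Fluorescence read kinetically at 0 and 10 min; buffer-only wells as negative control.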
Active calls of the source: *; u = inconclusive; x = no result given; [ ] = remark or other dose. Unless noted, calls come from the whole dose curve; as a rule, active = well fitted inhibition curve with a large enough effect; inconclusive = small, poorly fitted or top-dose-only effect, or another doubt; inactive = no such curve, though single readings can be large or run the other way.

SMILES	Pol eta inh	ALOX12 inh	POLB inh	PI5P4Ka inh	POLK inh	Pol iota inh
COCc1cc(C)nc(SCC(=O)c2ccc(O)c(O)c2)c1C#N	44.7µM*	0.891µM*	u	x	u	22.4µM*
COc1ccc(S(=O)(=O)N2CCN(Cc3ccccc3)CC2)cc1	-9.9%	15.8%	0.2%	x	-1.0%	23.8%
CC1(C)CC(=O)C(C(C2=C(O)CC(C)(C)CC2=O)c2ccc(O)c([N+](=O)[O-])c2)=C(O)C1	u	-16.5%	-1.1%	-67.9*	-7.8%	u
O=C(CCCN1C(=O)S/C(=C/C=C/c2ccccc2)C1=O)Nc1ccc(C(=O)O)cc1	89.1µM*	-24.2%	78.5%	-29.0	-12.7%	u
COc1ccc(OCCn2cc(/C=N/NC(=O)c3ccncc3)c3ccccc32)cc1	-16.8%	-21.8%	-18.3%	-2.4	-10.4%	26.1%
Cc1ccc(C2=NOC(=O)/C2=C\c2ccccc2)cc1	-18.3%	u	x	-19.4	-21.0%	u
CCOC(C(=O)N(CC)CC(=O)NCc1cccs1)(c1ccccc1)c1ccccc1	x	-24.4%	x	x	x	x
Cc1c(O)cccc1C(=O)N1CCCN(Cc2ccc(F)cc2)C(C(C)C)C1 (centres undefined)	x	4.3%	x	x	x	x
Cc1cccc(-n2cnc3c(c2=O)c2nc4ccccc4nc2n3Cc2ccco2)c1	u	u	39.8µM*	-27.0	-4.6%	u
Cc1ccc(/C=C2/NC(=O)N(Cc3ccccc3)C2=O)o1	-12.4%	31.6µM*	0.7%	-57.2*	-10.6%	-8.0%
CC(C)c1ccc(S(=O)(=O)N2CCN(C(=O)c3cn[nH]c3-c3ccccc3)CC2)cc1	x	-9.9%	x	x	x	x
CCOC(=O)CC1(NC(=O)N2CCCC2c2ccco2)CCCCC1 (centres undefined)	x	11.6%	x	x	x	x
Cc1cc(=O)[nH]c2cc(N)ccc12	x	x	x	x	4.6%	71.5%
CCCCn1c(SCC(=O)Nc2ccc(OCC)cc2)nc2ccsc2c1=O	0.3%	-9.2%	-0.8%	x	4.2%[60.1 µM]	-3.0%
COC(=O)CNC(=O)CSc1ccccn1	-11.4%	u	-24.3%	-2.3	-11.1%	17.6%
Cc1cc2oc(=O)cc(CN3CCCCCC3)c2cc1C(C)C	x	17.8µM*	x	x	x	x
CCC(NC(C)=O)c1cccs1 (centres undefined)	x	4.4%	x	x	x	x
CC1CCCC2(C1)NC(=S)N(c1ccccc1)N2 (centres undefined)	-18.3%	u	25.9%	1.5	-3.4%	21.8%
O=C(COc1ccccc1[N+](=O)[O-])N/N=C/C=C/c1ccco1	u	29.5%	u	-24.4	-36.0%	u
c1coc(-c2nc(-c3ccco3)c(-c3ccco3)nc2-c2ccco2)c1	3.98µM*	u	2.51µM*	x	8.91µM*	u
CCC1C(=O)C(C)(C)C(=O)OC1c1ccc([N+](=O)[O-])cc1 (centres undefined)	-17.4%	u	89.1µM*	0.3	-2.0%	46.2%
Cc1cccc(NC(=S)NCCc2ccccc2)n1	-14.1%	20µM*	80.7%	-3.7	-9.2%	46.3%
Cc1c(C)c2ccc(OCc3nn[nH]n3)c(C)c2oc1=O	x	-15.0%	x	x	x	x
Cc1ccc(S(=O)(=O)C=CS(=O)(=O)c2ccc(C)cc2)cc1	-1.8%	8.91µM*	x	-11.3	x	x
CC(=O)c1cccc(Nc2nc3ccccc3nc2NS(=O)(=O)c2cccc(C)c2)c1	x	-14.6%	x	x	x	x
O=C(Nc1cccc(N=Cc2cc(Br)cc(Br)c2O)c1)c1ccco1	u	u	-1.5%	-58.7*	-19.4%	89.1µM*
CNC(=O)Nc1ccc(Cl)c(Cl)c1	x	6.1%[176 µM]	x	x	x	x
O=C(N/C=C/c1ccco1)Nc1cccc(Cl)c1	u	u	-15.1%	u	-41.8%	u

From PubChem
